The entries come from a sample that favours hits as a whole.
TDP1 cell CPT: DT40-hTDP1 cell growth loss with CPT. chicken DT40 Tdp1-/-;hTDP1 cells + 20 nM CPT, ATP luminescence, 48 h. hit rate 12% among 420,000. Potency, µM (titrated, usually from 46.2 µM), most hits filed as inhibitors; also: nearly all actives have a fitted effect of over 55% in size
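Cell growth measured by CellTiter-Glo luminescence after a minimum 48 h, 37 C compound exposure with 20 nM CPT in Tdp1-knockout DT40 cells stably expressing hTDP1, seeded 400/well; qHTS titration format.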
TDP1 cell noCPT: qHTS for Inhibitors of human tyrosyl-DNA phosphodiesterase 1 (TDP1): qHTS in cells in absence of CPT; hit rate 15% among 420,000; DT40 Tdp1-/- hTDP1 cells, no CPT, ATP luminescence, 48 h; Potency, µM (top dose mostly 46.2 µM), hits mostly inhibitors; AID 686978, 2013; also: nearly all actives have a fitted effect of over 55% in size
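Stably hTDP1-transfected Tdp1-null chicken DT40 cells were treated with library compounds minus camptothecin and grown for at least 48 hr at 37 °C, after which cellular ATP was quantified by luminescence.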
IL1B secr inh: inflammasome signaling inhibition, IL-1 beta readout | THP-1 LPS/ATP IL-1B secretion, AlphaLISA, 16 h; stronger effect = lower value | activity change, % at 57.5 µM | hit rate 4.7% among 360,000; in the data active = activity change below about -50%; inconclusive = mostly about -30% to -49%
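Secreted IL-1B measured by AlphaLISA bead assay after 16 h compound exposure of THP-1 cells; compounds (final up to 57.5 uM) added 1 h before LPS (250 ng/mL) and ATP (1.25 mM) stimulation; lower signal means less secretion.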
12-LOX inh: ALOX12 (human) lipoxygenase inhibition. hit rate 1.1% among 580,000. Potency, µM (highest dose often 108 µM), most hits filed as inhibitors. purified 12hLO, xylenol orange hydroperoxide absorbance. P18054. AID 1671190
Target sequence (P18054 whole entry, looked up): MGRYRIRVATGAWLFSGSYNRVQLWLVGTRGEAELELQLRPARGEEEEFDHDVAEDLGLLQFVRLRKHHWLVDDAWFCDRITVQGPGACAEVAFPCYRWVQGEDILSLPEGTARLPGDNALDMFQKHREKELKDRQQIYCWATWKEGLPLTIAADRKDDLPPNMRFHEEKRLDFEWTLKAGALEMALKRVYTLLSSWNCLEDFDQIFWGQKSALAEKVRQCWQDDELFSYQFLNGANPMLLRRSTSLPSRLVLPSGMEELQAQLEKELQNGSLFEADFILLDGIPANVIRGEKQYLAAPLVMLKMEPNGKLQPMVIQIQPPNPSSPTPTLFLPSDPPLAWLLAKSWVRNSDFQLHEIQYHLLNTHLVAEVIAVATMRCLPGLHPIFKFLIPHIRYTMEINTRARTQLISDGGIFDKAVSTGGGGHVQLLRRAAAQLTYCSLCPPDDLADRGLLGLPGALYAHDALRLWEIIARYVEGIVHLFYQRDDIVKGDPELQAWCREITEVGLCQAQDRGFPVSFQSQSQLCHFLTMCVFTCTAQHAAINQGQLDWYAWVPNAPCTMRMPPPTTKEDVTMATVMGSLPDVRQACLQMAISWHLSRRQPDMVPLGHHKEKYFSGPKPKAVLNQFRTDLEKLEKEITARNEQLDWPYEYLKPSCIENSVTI
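Purified human 12hLO at 150 nM in 25 mM Hepes, 0.01% Triton X-100, pH 7.0, preincubated 15 min at room temperature with compound. Reaction started with 40 uM arachidonic acid, 30 min at room temperature. Hydroperoxide measured by Fe-xylenol orange, 573/405 nm absorbance ratio.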
HT1080-NT tox: kills 2HG-producing HT-1080-NT fibrosarcoma cells | hit rate 1.6% among 360,000 | Potency, µM (doses to about 46.1 µM), usual class: cytotoxic | HT-1080-NT fibrosarcoma viability, CellTiter-Glo ATP luminescence, 48 h;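 also: NT is the 2HG producing partner of a matched IDH1 knockdown line; nearly all actives have a fitted effect of over 55% in size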
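Compounds were tested in concentration-response format on HT-1080-NT cells for 48 hours at 37 degrees C. Cell viability came from CellTiter-Glo luminescence; curves were classified by r2, response magnitude and activity.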
HT1080 IDH1KD tx: toxicity to HT-1080 IDH1 knockdown cells (counter line) | HT-1080 IDH1 knockdown viability, ATP luminescence, 48 h | Potency, µM (series often up to 46.1 µM), most hits filed as cytotoxic | hit rate 2% among 360,000 | AID 686971
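Using the IDH1-knockdown HT-1080 line run in the same batch and compound series as the NT line, viability after 48 h at 37 °C was determined by CellTiter-Glo luminescence and expressed as % activity.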
Of the large screens only hits and unclear results are named; the others gave an inactive call. Unless noted, calls follow the shape of the dose curve; as a rule, active = well fitted curve in the direction sought with a large enough effect; inconclusive = small, poorly fitted or top-dose-only effect, or another doubt; inactive = no such curve, though single readings can be large; an effect the other way counts as inactive or inconclusive.

Cc1cccc(Nc2nc(N)nc(CCl)n2)c1C	TDP1 cell CPT 10µM, TDP1 cell noCPT 16µM, HT1080-NT tox 1.6µM, HT1080 IDH1KD tx 1.8µM (no result: IL1B secr inh)
COc1c(CC=C(C)C)c(O)cc2oc(=O)c3c4ccc(O)cc4oc3c12	TDP1 cell CPT inconclusive, TDP1 cell noCPT 18.4µM (no result: 12-LOX inh)
C=C1Nc2ccccc2C(=O)N1c1ccc(C(=O)N2CCN(C(=O)c3ccco3)CC2)cc1	none (no result: IL1B secr inh, 12-LOX inh, HT1080-NT tox, HT1080 IDH1KD tx)
CC1(C(=O)Nc2ccc(Cl)cc2)Cc2c(-c3ccc(C(N)=O)cc3)ccnc2O1 (configuration not stated)	TDP1 cell CPT inconclusive, TDP1 cell noCPT inconclusive, IL1B secr inh inconclusive, HT1080-NT tox inconclusive, HT1080 IDH1KD tx inconclusive
COc1ccc(-c2cc3c(cn2)CN(Cc2cccnc2)CCN3)cc1F	none (no result: TDP1 cell CPT, TDP1 cell noCPT, IL1B secr inh, HT1080-NT tox, HT1080 IDH1KD tx)
Cc1cc(C)c2c(=O)n(CC(=O)NCCCN3CCOCC3)sc2n1	TDP1 cell CPT 4.1µM, TDP1 cell noCPT 6.5µM, IL1B secr inh -97 (no result: 12-LOX inh)
Cc1cnc(C(=O)N2CCC3(CC2)CC(N2CCN(c4ccccn4)CC2)CCO3)cn1 (configuration not stated)	none (no result: TDP1 cell CPT, TDP1 cell noCPT, IL1B secr inh, HT1080-NT tox, HT1080 IDH1KD tx)
Cn1c(CN2C[C@H](O)C[C@H]2c2nc(-c3ccc4c(c3)OCO4)no2)nc2ccccc21	none (no result: TDP1 cell CPT, TDP1 cell noCPT, IL1B secr inh, HT1080-NT tox, HT1080 IDH1KD tx)
Cc1cc(C(C)(C)C)cc(C)c1CCNC(=O)c1nccnc1N	none (no result: TDP1 cell CPT, TDP1 cell noCPT, IL1B secr inh, HT1080-NT tox, HT1080 IDH1KD tx)
CN(C)c1cccc(C(=O)OCC(=O)N(C)c2ccccc2)c1	none
CCc1nc2ccc(C(=O)NCCC(C)C)cn2c1N(CC)CCOC	TDP1 cell CPT inconclusive, TDP1 cell noCPT 21µM
CCc1nc2c(OCCOc3ccccc3)cccn2c1N(C)C(=O)c1ccc(C)cc1	TDP1 cell CPT inconclusive, TDP1 cell noCPT inconclusive
COc1cc(OC)c(NC(=O)N2CC=C(c3c[nH]c4ccccc34)CC2)cc1Cl	TDP1 cell CPT inconclusive, TDP1 cell noCPT inconclusive (no result: IL1B secr inh, HT1080-NT tox, HT1080 IDH1KD tx)
COC(=O)C1=C(C)Nc2nc3ccccc3n2C1c1ccc(O)cc1 (configuration not stated)	none (no result: TDP1 cell CPT, TDP1 cell noCPT, IL1B secr inh, HT1080-NT tox, HT1080 IDH1KD tx)
O=C(NCCc1cccs1)c1cccc2c1CCN2C(=O)Nc1ccccc1	none (no result: TDP1 cell CPT, TDP1 cell noCPT, IL1B secr inh, HT1080-NT tox, HT1080 IDH1KD tx)
Cc1cc(SCC#N)n2nc(C)c(-c3ccc(Cl)cc3)c2n1	HT1080-NT tox inconclusive, HT1080 IDH1KD tx 8.91µM
C/C(=N/NC(=O)CNC(=O)c1ccncc1)c1ccco1	none
CCOC(=O)c1cnc(SCc2nc(N)nc(Nc3ccc(C)cc3)n2)nc1N	TDP1 cell CPT 21µM, TDP1 cell noCPT inconclusive, IL1B secr inh -52, HT1080-NT tox inconclusive, HT1080 IDH1KD tx inconclusive
Cc1cc(C)nc(SCc2ccc(C(=O)N/N=C/c3cccc(O)c3O)cc2)n1	TDP1 cell CPT 5.2µM, TDP1 cell noCPT 5.8µM, HT1080-NT tox inconclusive, HT1080 IDH1KD tx 2.3µM
NS(=O)(=O)c1ccc(NCc2c(F)cccc2Cl)cc1	TDP1 cell noCPT inconclusive
CCCCn1c(N)c(NCC)c(=O)[nH]c1=O	TDP1 cell CPT inconclusive, TDP1 cell noCPT 23.1µM
COCCNc1nc(-c2ccccc2)nc2ccccc12	TDP1 cell noCPT inconclusive
CCOc1ccccc1NC(=O)CCCc1nc(-c2ccccc2Cl)no1	TDP1 cell CPT 13µM, TDP1 cell noCPT inconclusive (no result: IL1B secr inh, HT1080-NT tox, HT1080 IDH1KD tx)
CCCN1CNc2c(c(=O)[nH]c(=S)n2CCc2cc(Cl)ccc2Cl)C1	TDP1 cell CPT inconclusive, TDP1 cell noCPT inconclusive (no result: IL1B secr inh, 12-LOX inh)
CC(=O)c1cccc(NC(=O)c2ccc3c(Cl)c4c(nc3c2)CCCC4)c1	TDP1 cell CPT inconclusive, TDP1 cell noCPT 23µM
CCc1nc2ccc(C(=O)NCCC(C)C)cn2c1N(C)Cc1ccc(OC)cc1	TDP1 cell CPT inconclusive, TDP1 cell noCPT 16µM, HT1080-NT tox inconclusive, HT1080 IDH1KD tx inconclusive
CCc1ccccc1-n1c(SCc2nc3ccccc3o2)nnc1N1CCOCC1	none (no result: TDP1 cell CPT, TDP1 cell noCPT, IL1B secr inh, HT1080-NT tox, HT1080 IDH1KD tx)
NS(=O)(=O)c1ccc(CCNC(=O)CN2CCN(c3cccc(Cl)c3)CC2)cc1	TDP1 cell CPT 18µM, TDP1 cell noCPT 16µM
COc1ccc(C)cc1NC(=O)c1ccc2c(=O)n3c(nc2c1)CCCCC3	TDP1 cell CPT 15µM, TDP1 cell noCPT inconclusive, HT1080 IDH1KD tx inconclusive
COc1ccc(-c2c(-c3cc(OC)cc(OC)c3)n(C)c3ccc(-c4ccc(S(N)(=O)=O)cc4)cc23)cc1	TDP1 cell CPT 10µM, TDP1 cell noCPT 4.1µM, IL1B secr inh -54
O=c1c(Cl)c(N2CCN(c3ccc(F)cc3)CC2)cnn1C12CC3CC(CC(C3)C1)C2	TDP1 cell CPT inconclusive, TDP1 cell noCPT inconclusive
O=C(OCC(=O)N1CCc2ccccc21)c1cc([N+](=O)[O-])ccc1Cl	none (no result: TDP1 cell CPT, TDP1 cell noCPT, IL1B secr inh, HT1080-NT tox, HT1080 IDH1KD tx)
CCCN(Cc1ccccc1)C(=S)Nc1cccc(C(F)(F)F)c1	TDP1 cell CPT inconclusive, TDP1 cell noCPT inconclusive, 12-LOX inh inconclusive
COc1ccc(OC)c(NS(=O)(=O)c2ccc(Br)s2)c1	TDP1 cell CPT 16.4µM, TDP1 cell noCPT 18.4µM (no result: IL1B secr inh, HT1080-NT tox, HT1080 IDH1KD tx)

Screening results deposited in PubChem BioAssay by National Center for Advancing Translational Sciences (NCATS).
